SMILES strings stand for the structures. Inconclusive results are not listed. A call without a number means that no potency is given here. Activity calls are given as the source filed them. Calls follow the shape of the dose curve; as a rule, active = well fitted activation curve with a large enough effect; inconclusive = small, poorly fitted or top-dose-only effect; inactive = no such curve, though single readings can be large or run the other way.

The nature of this assay: Validation screen for small molecules that induce genotoxicity in human embryonic kidney (HEK293T) cells expressing luciferase-tagged ELG1 (AID 493106). As to conditions: luminescence; series mostly up to 46.1 µM. The source says:
NIH Molecular Libraries Probe Production Network [MLPCN]
NIH Chemical Genomics Center [NCGC]
Assay Provider: Kyungjae Myung, NHGRI, NIH
Keywords: MLPCN, qHTS, NCGC, genotoxicity, cancer
Cancer cells divide rapidly compared to normal cells in the body. During cell division, cancer cells need to duplicate their genome by DNA replication. The failure of genome duplication leads to cancer cells' death. Therefore, inhibitors of DNA replication could specifically kill cancer cells. Based on this concept, many chemotherapeutic agents were developed and have been used to treat cancer patients. However, there are a limited number of agents available in the clinical setting, and some of those that do exist have low efficacy and severe side effects. Therefore, if we can find the compounds that effectively block DNA replication either by directly damaging DNA or by inhibiting other cellular mechanisms, the options for cancer treatment will be broadened. With this in mind, we developed a quantitative high-throughput ELG1-luciferase reporter gene assay. Since the level of human ELG1 protein is enhanced in response to genetic stresses, increases in luciferase activity can be used to identify compounds that cause genetic stress.
For genotoxicity screening, 2,000 cells in 5 uL/well were dispensed into white, solid-bottom 1536-well plates using a solenoid-based dispenser. Following transfer of 23 nL compound or DMSO vehicle by a pin tool, the plates were incubated 16 hr at 37 °C and 5% CO2. 5 ul ONE-Glo (Promega) was then added to each plate and following a 30 min incubation at room temperature, luciferase activity was quantified on a ViewLux CCD-based plate reader.
For the molecule `Nc1nnc(-c2cccc(Cl)c2Cl)c(N)n1`, the Potency entry was “inactive”. On to `CN1C2CCC1CC(OC(=O)C(CO)c1ccccc1)C2` (stereo not given), for which the Potency result is “inactive”. Consider `O=C1Cc2cc(CCN3CCN(c4nsc5ccccc45)CC3)c(Cl)cc2N1`, for which the Potency entry was “inactive”.

Regarding `NC12CC3CC(CC(C3)C1)C2`, the Potency entry was “inactive”. In the case of `CN(C)CCCN1c2ccccc2CCc2ccc(Cl)cc21`, the Potency result is “inactive”. As for `Nc1c2c(nc3ccccc13)CCCC2`, the Potency result is “inactive”.

In the case of `COc1ccc(C2CNC(=O)C2)cc1OC1CCCC1` (stereo not given), the Potency entry is “inactive”. `CC(C)Cc1ccc(C(C)C(=O)O)cc1` (stereo not given): the Potency entry was “inactive”.

Consider `O=C(c1ccc(F)cc1)C1CCN(CCn2c(=O)[nH]c3ccccc3c2=O)CC1`, for which the Potency entry was “inactive”. The entry for `CCC1(C)CC(=O)NC1=O` (stereo not given) is “inactive”; for `Nc1nc2c(ncn2COC(CO)CO)c(=O)[nH]1` it is “inactive”; for `CN1CCC(=C2c3ccccc3CC(=O)c3sccc32)CC1` it is “inactive”. Turning to `CC1COc2c(N3CCN(C)CC3)c(F)cc3c(=O)c(C(=O)O)cn1c23` (stereo not given), the Potency result is “inactive”. Take `CCCCc1oc2ccccc2c1C(=O)c1cc(I)c(OCCN(CC)CC)c(I)c1`: the Potency result is “inactive”. As for `CN1CCN2c3ccccc3Cc3ccccc3C2C1` (stereo not given), the Potency entry is “inactive”.

As for `NC(=O)OCC(COC(N)=O)c1ccccc1`, the Potency result was “inactive”. For `O=C1c2c(O)ccc(O)c2C(=O)c2c(NCCNCCO)ccc(NCCNCCO)c21`, the Potency entry was “inactive”. As for `COc1ccccc1OCCNCC(O)COc1cccc2[nH]c3ccccc3c12` (stereo not given), the Potency result was “inactive”. The result for `CC(C)NCC(O)COc1ccc(CCOCC2CC2)cc1` (stereo not given) reads “inactive”. Turning to `COc1cc2nc(N3CCN(C(=O)C4COc5ccccc5O4)CC3)nc(N)c2cc1OC` (stereo not given), the Potency entry is “inactive”. Turning to `CN(Cc1cnc2nc(N)nc(N)c2n1)c1ccc(C(=O)N[C@@H](CCC(=O)O)C(=O)O)cc1`, the Potency result is “inactive”. On to `Cc1cc(C(C)(C)C)c(O)c(C)c1CC1=NCCN1`, for which the Potency result was “inactive”. Turning to `COc1ccccc1N1CCN(CC(O)COc2cccc3ccccc23)CC1` (stereo not given), the Potency entry was “inactive”. Regarding `CCOC(=O)Nc1ccc(NCc2ccc(F)cc2)nc1N`, the Potency result is “inactive”. Consider `Fc1ccc([C@@H]2CCNC[C@H]2COc2ccc3c(c2)OCO3)cc1`, for which the Potency entry was “inactive”. The result for `CN(C)CCC=C1c2ccccc2C=Cc2ccccc21` reads “inactive”; that for `O=C(c1ccc(OCCN2CCCCC2)cc1)c1c(-c2ccc(O)cc2)sc2cc(O)ccc12`, “inactive”; that for `Cc1cc(C(C)(C)C)cc(C)c1CC1=NCCN1`, “inactive”. On to `CC(C)(Oc1ccc(C2CC2(Cl)Cl)cc1)C(=O)O` (stereo not given), for which the Potency entry was “inactive”.

For `CN(C)CCOC(c1ccccc1)c1ccccc1`, the Potency entry is “inactive”. For the molecule `NCCS(=O)(=O)O`, the Potency entry was “inactive”.

Regarding `CN(C)c1nc(N(C)C)nc(N(C)C)n1`, the Potency result was “inactive”. The result for `COc1nc(C)nc(Cl)c1NC1=NCCN1` reads “inactive”; that for `OCCN1CCN(CCCN2c3ccccc3Sc3ccc(C(F)(F)F)cc32)CC1`, “inactive”.

As to `CCc1cccc2c3c([nH]c12)C(CC)(CC(=O)O)OCC3` (stereo not given), the Potency entry was “inactive”. Take `Cn1c(=O)c2c(ncn2C)n(C)c1=O`: the Potency entry was “inactive”.

Consider `CCOC(=O)c1ncn2c1CN(C)C(=O)c1cc(F)ccc1-2`, for which the Potency entry is “inactive”. The entry for `COc1cc2nc(N(C)CCCNC(=O)C3CCCO3)nc(N)c2cc1OC` (stereo not given) is “inactive”. `CCOC(=O)C(C)(C)Oc1ccc(Cl)cc1`: the Potency entry is “inactive”. As to `NCCCCCC(=O)O`, the Potency entry is “inactive”.

For the origin of these results see PubChem BioAssay (NCATS).
